# Source: PubChem BioAssay (EPA / NIEHS)
# Calls of active or inactive are those of the source. How the source made its calls: active means hit-call score of the fitted dose curve at least 0.9, where 1 is the maximum; inactive means score below 0.9.
# How the values were obtained:
# Details in all cases: mRNA level, 48 h; actives raise or lower the signal
# [1] = read-out: Cytochrome P450 (CYP24A1), CYP24A1 (gene 1591); test: LTEA_HepaRG_CYP24A1: Life Technologies and Expression Analysis (LTEA) Assay for Cytochrome P450 (CYP24A1) using HepaRG (AID 2283478)
# Procedure, shortened: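 mRNA of CYP24A1 quantified by TaqMan qRT-PCR (ACTB/GAPDH/POLR2A normalization) after 48 h chemical exposure of HepaRG cells, top concentration 100 uM, half-log steps, 0.5% DMSO vehicle, duplicates. Curves fitted bidirectionally against DMSO baseline.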
# [2] = read-out: Cytochrome P450 (CYP1A2), CYP1A2 (gene 1544); test: LTEA_HepaRG_CYP1A2: Life Technologies and Expression Analysis (LTEA) Assay for Cytochrome P450 (CYP1A2) using HepaRG (AID 2283479)
# Procedure, shortened: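 CYP1A2 transcript measured by TaqMan qRT-PCR against three housekeeping genes after 48-hour chemical exposure of HepaRG cells. Eight-point half-log series topping at 100 uM in 0.5% DMSO, duplicates; gain or loss fitted relative to vehicle.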
# [3] = read-out: cysteine-aspartic acid protease (CASP8), CASP8 (gene 841); test: LTEA_HepaRG_CASP8: Life Technologies and Expression Analysis (LTEA) Assay for cysteine-aspartic acid protease (CASP8) using HepaRG (AID 2283480)
# Procedure, shortened: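 CASP8 transcript measured by TaqMan qRT-PCR with ACTB/GAPDH/POLR2A normalization, after 48 h chemical exposure of HepaRG cells in serum-free induction medium. Eight concentrations, top 100 uM, half-log steps, 0.5% DMSO vehicle; fits in both directions versus DMSO.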
# [4] = read-out: Cytochrome P450 (CYP2B6), CYP2B6 (gene 1555); test: LTEA_HepaRG_CYP2B6: Life Technologies and Expression Analysis (LTEA) Assay for Cytochrome P450 (CYP2B6) using HepaRG (AID 2283481)
# Procedure, shortened: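 CYP2B6 transcript level quantified by qRT-PCR against three housekeeping genes, fitted bidirectionally relative to DMSO. HepaRG cultures received chemicals for 48 h, 8-point half-log series from 100 uM in 0.5% DMSO, duplicate wells, serum-free induction medium.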
# [5] = read-out: CYP2C8 (gene 1558); test: LTEA_HepaRG_CYP2C8: Life Technologies and Expression Analysis (LTEA) Assay for CYP2C8 using HepaRG (AID 2283483)
# Procedure, shortened: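 CYP2C8 expression measured by TaqMan qRT-PCR and normalized to three housekeeping genes. HepaRG cultures were treated for 48 h with an eight-point half-log series topping at 100 uM, vehicle 0.5% DMSO, duplicates; fitted both directions against DMSO.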
# [6] = read-out: CYP2C9 (gene 1559); test: LTEA_HepaRG_CYP2C9: Life Technologies and Expression Analysis (LTEA) Assay for CYP2C9 using HepaRG (AID 2283484)
# Procedure, shortened: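 CYP2C9 transcript level, quantified by TaqMan qRT-PCR against three housekeeping genes, was fitted bidirectionally relative to 0.5% DMSO. HepaRG cultures were treated 48 h, in duplicate, at eight half-log concentrations topping at 100 uM.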
# [7] = read-out: CYP2E1 (gene 1571); test: LTEA_HepaRG_CYP2E1: Life Technologies and Expression Analysis (LTEA) Assay for CYP2E1 using HepaRG (AID 2283485)
# Procedure, shortened: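 CYP2E1 transcript measured by Fluidigm qRT-PCR against three housekeeping genes in human HepaRG cells treated 48 h (top 100 uM, half-log steps, 0.5% DMSO vehicle). Gain or loss fitted relative to DMSO baseline.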
# [8] = read-out: CYP4A11 (gene 1579); test: LTEA_HepaRG_CYP4A11: Life Technologies and Expression Analysis (LTEA) Assay for CYP4A11 using HepaRG (AID 2283486)
# Procedure, shortened: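 Readout is CYP4A11 transcript level by qRT-PCR, normalized to three housekeeping genes and fitted bidirectionally against 0.5% DMSO. Human HepaRG cells were treated 48 h, in duplicate, with an 8-point half-log series topping at 100 uM.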
# [9] = read-out: Cytochrome P450 3A4 (Homo sapiens) (UniProt P08684); test: LTEA_HepaRG_CYP3A4: Life Technologies and Expression Analysis (LTEA) Assay for CYP3A4 using HepaRG (AID 2283487)
# Procedure, shortened: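 Differentiated HepaRG cells in serum-free induction medium exposed in duplicate for 48 h to 8 half-log concentrations up to 100 uM in 0.5% DMSO. CYP3A4 mRNA measured by qRT-PCR normalized to ACTB, GAPDH and POLR2A; bidirectional fit versus DMSO.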
# [10] = read-out: Pro-epidermal growth factor (Homo sapiens) (UniProt P01133); test: LTEA_HepaRG_EGF: Life Technologies and Expression Analysis (LTEA) Assay for Epidermal growth factor (EGF) using HepaRG (AID 2283489)
# Procedure, shortened: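 EGF transcript measured by Fluidigm TaqMan qRT-PCR with three housekeeping genes for normalization, 48 h after dosing HepaRG cultures in duplicate (top 100 uM, half-log steps, 0.5% DMSO vehicle). Gain or loss relative to DMSO fitted.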
# [11] = read-out: Early growth response protein 1 (EGR1) transcription factor, EGR1 (gene 1958); test: LTEA_HepaRG_EGR1: Life Technologies and Expression Analysis (LTEA) Assay for Early growth response protein 1 (EGR1) transcription factor using HepaRG (AID 2283490)
# Procedure, shortened: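 EGR1 transcript levels quantified by qRT-PCR (Fluidigm arrays) against three housekeeping genes after 48 h chemical exposure of HepaRG cells. Eight-point half-log series topping at 100 uM, 0.5% DMSO vehicle, analyzed for gain or loss.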
# [12] = read-out: Ezrin (EZR), EZR (gene 7430); test: LTEA_HepaRG_EZR: Life Technologies and Expression Analysis (LTEA) Assay for Ezrin (EZR) using HepaRG (AID 2283491)
# Procedure, shortened: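 Differentiated human HepaRG cells, 48 h after plating, were exposed in serum-free induction medium for 48 hours to eight half-log concentrations up to 100 uM in 0.5% DMSO. EZR mRNA was measured by TaqMan qRT-PCR, normalized to ACTB, GAPDH and POLR2A, and fitted bidirectionally against DMSO.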
# [13] = read-out: Cytochrome P450 3A7 (Homo sapiens) (UniProt P24462); test: LTEA_HepaRG_CYP3A7: Life Technologies and Expression Analysis (LTEA) Assay for CYP3A7 using HepaRG (AID 2283492)
# Procedure, shortened: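 CYP3A7 transcript measured by qRT-PCR (ACTB, GAPDH, POLR2A normalization) after 48 h chemical exposure of HepaRG cells in duplicate. Eight half-log concentrations, maximum 100 uM, 0.5% DMSO vehicle; bidirectional curve fitting against DMSO baseline.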
# [14] = read-out: CYP3A5 (gene 1577); test: LTEA_HepaRG_CYP3A5: Life Technologies and Expression Analysis (LTEA) Assay for CYP3A5 using HepaRG (AID 2283493)
# Procedure, shortened: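 mRNA levels were quantified by qRT-PCR on Fluidigm arrays and normalized to three housekeeping genes. Differentiated HepaRG cells received 48 h exposure (top 100 uM, half-log steps, 0.5% DMSO vehicle, duplicate); bidirectional fitting versus DMSO.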
# [15] = read-out: Fatty Acid-Binding Protein 1 (FABP1), FABP1 (gene 2168); test: LTEA_HepaRG_FABP1: Life Technologies and Expression Analysis (LTEA) Assay for Fatty Acid-Binding Protein 1 (FABP1) using HepaRG (AID 2283494)
# Procedure, shortened: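 FABP1 expression by TaqMan qRT-PCR, normalised to three housekeeping genes, in HepaRG cells after 48 h chemical treatment. Eight-point half-log series topping at 100 uM in 0.5% DMSO, duplicates; gain or loss fitted relative to vehicle.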
# [16] = read-out: Cytochrome P450 4A22 (Homo sapiens) (UniProt Q5TCH4); test: LTEA_HepaRG_CYP4A22: Life Technologies and Expression Analysis (LTEA) Assay for Cytochrome P450 4A22 (CYP4A22) using HepaRG (AID 2283495)
# Procedure, shortened: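 Gene expression measured by qRT-PCR against three housekeeping genes (ACTB, GAPDH, POLR2A), with gain or loss fitted relative to 0.5% DMSO vehicle. HepaRG cultures received 48 h chemical treatment, top concentration 100 uM, half-log steps, duplicate wells.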
# [17] = read-out: Cytochrome P450 7A1 (Homo sapiens) (UniProt P22680); test: LTEA_HepaRG_CYP7A1: Life Technologies and Expression Analysis (LTEA) Assay for Cytochrome P450 7A1 (CYP7A1) using HepaRG (AID 2283496)
# Procedure, shortened: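 HepaRG, 48 h exposure, 8-pt half-log series from 100 uM, 0.5% DMSO vehicle, duplicates. Readout: TaqMan qRT-PCR mRNA vs three housekeeping genes; bidirectional curve fit against DMSO baseline.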
# [18] = read-out: Glutathione S-Transferase (GSTA2), GSTA2 (gene 2939); test: LTEA_HepaRG_GSTA2: Life Technologies and Expression Analysis (LTEA) Assay for Glutathione S-Transferase (GSTA2) using HepaRG (AID 2283497)
# Procedure, shortened: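 GSTA2 transcript levels came from Fluidigm TaqMan qRT-PCR normalized to three housekeeping genes, fitted in both directions against DMSO. HepaRG cultures received chemicals for 48 h in serum-free induction medium (0.5% DMSO), 8 half-log concentrations up to 100 uM, duplicate.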
# [19] = read-out: DNA damage-inducible transcript 3 (DDIT3), DDIT3 (gene 1649); test: LTEA_HepaRG_DDIT3: Life Technologies and Expression Analysis (LTEA) Assay for DNA damage-inducible transcript 3 (DDIT3) using HepaRG (AID 2283488)
# Procedure, shortened: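 DDIT3 transcript was quantified by qRT-PCR with ACTB/GAPDH/POLR2A normalization after 48 h chemical treatment of differentiated HepaRG cells in 0.5% DMSO. Dosing was eight-point, half-log, top 100 uM, duplicate wells. Curves fitted bidirectionally versus DMSO.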
# Chain of Cytochrome P450 3A7 (Homo sapiens) (P24462 whole entry, looked up): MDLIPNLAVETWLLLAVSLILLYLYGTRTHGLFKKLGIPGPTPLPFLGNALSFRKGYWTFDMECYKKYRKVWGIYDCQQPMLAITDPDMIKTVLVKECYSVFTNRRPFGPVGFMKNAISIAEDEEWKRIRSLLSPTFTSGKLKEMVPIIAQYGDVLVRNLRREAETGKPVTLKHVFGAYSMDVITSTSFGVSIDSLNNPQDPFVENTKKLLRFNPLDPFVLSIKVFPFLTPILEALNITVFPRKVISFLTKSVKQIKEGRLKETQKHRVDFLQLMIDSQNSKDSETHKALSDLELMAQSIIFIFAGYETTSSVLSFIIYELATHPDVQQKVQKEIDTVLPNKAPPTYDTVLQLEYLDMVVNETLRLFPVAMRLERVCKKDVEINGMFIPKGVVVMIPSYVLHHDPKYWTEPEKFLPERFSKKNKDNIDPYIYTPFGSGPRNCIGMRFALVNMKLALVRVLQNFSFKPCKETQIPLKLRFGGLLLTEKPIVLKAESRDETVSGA
# Chain of Cytochrome P450 3A4 (Homo sapiens) (P08684 whole entry, looked up): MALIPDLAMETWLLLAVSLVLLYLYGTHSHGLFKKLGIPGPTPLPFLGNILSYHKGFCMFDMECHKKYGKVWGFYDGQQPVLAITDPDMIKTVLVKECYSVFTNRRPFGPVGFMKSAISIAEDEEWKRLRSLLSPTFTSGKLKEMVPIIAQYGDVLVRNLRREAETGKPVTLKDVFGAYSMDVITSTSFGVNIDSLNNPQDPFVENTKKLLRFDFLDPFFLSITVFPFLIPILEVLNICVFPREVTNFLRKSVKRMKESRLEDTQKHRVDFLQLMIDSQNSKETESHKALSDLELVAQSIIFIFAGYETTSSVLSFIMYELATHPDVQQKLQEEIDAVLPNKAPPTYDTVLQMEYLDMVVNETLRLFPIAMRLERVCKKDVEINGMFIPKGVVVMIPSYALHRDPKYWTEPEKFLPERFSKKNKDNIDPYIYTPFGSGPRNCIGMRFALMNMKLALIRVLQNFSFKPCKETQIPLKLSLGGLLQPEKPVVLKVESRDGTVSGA
smiles,measurement,setting,value
CCCCOC(=O)C(C)Oc1ccc(Oc2ccc(C(F)(F)F)cn2)cc1 (stereo unspecified),outcome,[1],inactive
same,outcome,[2],inactive
same,outcome,[3],inactive
same,outcome,[4],inactive
same,outcome,[5],inactive
same,outcome,[6],inactive
same,outcome,[7],inactive
same,outcome,[8],inactive
same,outcome,[9],inactive
same,outcome,[10],inactive
same,outcome,[11],inactive
same,outcome,[12],inactive
same,outcome,[13],inactive
same,outcome,[14],inactive
same,outcome,[15],inactive
same,outcome,[16],inactive
same,outcome,[17],inactive
same,outcome,[18],inactive
COC(=O)c1ccccc1C(=O)O,outcome,[1],inactive
same,outcome,[2],inactive
same,outcome,[3],inactive
same,outcome,[4],inactive
same,outcome,[5],inactive
same,outcome,[6],inactive
same,outcome,[7],inactive
same,outcome,[8],inactive
same,outcome,[9],inactive
same,outcome,[19],inactive
same,outcome,[10],inactive
same,outcome,[11],inactive
same,outcome,[12],inactive
same,outcome,[13],inactive
same,outcome,[14],inactive
same,outcome,[15],inactive
same,outcome,[16],inactive
same,outcome,[17],inactive
same,outcome,[18],inactive
COCCO,outcome,[1],inactive
same,outcome,[2],inactive
same,outcome,[3],inactive
same,outcome,[4],inactive
same,outcome,[5],inactive
same,outcome,[6],inactive
same,outcome,[7],inactive
same,outcome,[8],inactive
same,outcome,[9],inactive
same,outcome,[11],inactive
same,outcome,[12],inactive
same,outcome,[13],inactive
same,outcome,[14],inactive
same,outcome,[15],inactive
same,outcome,[18],inactive
CCSC(=O)N(CC(C)C)CC(C)C,outcome,[1],inactive
same,outcome,[2],inactive
same,outcome,[3],inactive
same,outcome,[4],inactive
same,outcome,[5],inactive
same,outcome,[6],inactive
same,outcome,[7],inactive
same,outcome,[8],inactive
same,outcome,[9],inactive
same,outcome,[10],inactive
same,outcome,[11],inactive
same,outcome,[12],inactive
same,outcome,[13],inactive
same,outcome,[14],inactive
same,outcome,[15],inactive
same,outcome,[16],inactive
same,outcome,[17],inactive
same,outcome,[18],inactive
CCN(Cc1c(F)cccc1Cl)c1c([N+](=O)[O-])cc(C(F)(F)F)cc1[N+](=O)[O-],outcome,[1],inactive
same,AC50,[2],13.3 µM (active)
same,AC50,[4],12.7 µM (active)
same,outcome,[5],inactive
same,outcome,[6],inactive
same,AC50,[7],40.9 µM (active)
same,AC50,[8],36.3 µM (active)
same,AC50,[9],8.01 µM (active)
same,outcome,[19],inactive
same,AC50,[10],14 µM (active)
same,outcome,[11],inactive
same,outcome,[12],inactive
same,outcome,[13],inactive
same,outcome,[14],inactive
same,AC50,[15],38.7 µM (active)
same,outcome,[16],inactive
same,AC50,[17],50 µM (active)
same,AC50,[18],11.7 µM (active)
COC(=O)CSc1cc(N=c2sc(=O)n3n2CCCC3)c(F)cc1Cl,outcome,[1],inactive
same,outcome,[2],inactive
same,outcome,[3],inactive
same,AC50,[4],38.8 µM (active)
same,outcome,[5],inactive
same,outcome,[6],inactive
same,AC50,[7],50 µM (active)
same,outcome,[8],inactive
same,AC50,[9],13.5 µM (active)
same,outcome,[10],inactive
same,outcome,[11],inactive
same,outcome,[12],inactive
same,AC50,[13],16 µM (active)
same,outcome,[14],inactive
same,outcome,[15],inactive
same,outcome,[16],inactive
same,outcome,[17],inactive
same,outcome,[18],inactive
